The values that follow come from PubChem BioAssay AID1851 (National Center for Advancing Translational Sciences (NCATS), 2009).

Molecules are shown by their SMILES. The campaign covered roughly 16,000 compounds. About 4,000 (25%) were called active. Not shown: some 26% with an inconclusive outcome. The call rests on the fitted dose curve; in most records, active means well fitted curve in the direction sought with a large enough effect; inconclusive means small, poorly fitted or top-dose-only effect, or effect the other way; inactive means no such curve, though single readings can be large or run the other way. Only a sample is shown. Square brackets hold non-standard residues; d marks the D form. Peptide text beside a SMILES is read from it. * marks the point of attachment. ξ: configuration not given here. Cbz = O=C(OCc1ccccc1)*; PhAc = O=C(Cc1ccccc1)*; OBn = c1ccc(CO*)cc1; ξP = O=C(O)C1CCCN1
On the % scale 0 is the no-effect control and ±100 the full control effect.

In this test the target is Cytochrome P450 2C9 (Homo sapiens) (UniProt P11712). The experiment in a line: Cytochrome panel assay with activity outcomes. The note with it: recombinant CYP, pro-luciferin dealkylation, luminescence, p450-cyp2c9; series mostly up to 57.1 µM; activity, negative = inhibition: at the top concentration.
Cytochrome P450 2C9 (Homo sapiens), sequence (P11712 whole entry, looked up): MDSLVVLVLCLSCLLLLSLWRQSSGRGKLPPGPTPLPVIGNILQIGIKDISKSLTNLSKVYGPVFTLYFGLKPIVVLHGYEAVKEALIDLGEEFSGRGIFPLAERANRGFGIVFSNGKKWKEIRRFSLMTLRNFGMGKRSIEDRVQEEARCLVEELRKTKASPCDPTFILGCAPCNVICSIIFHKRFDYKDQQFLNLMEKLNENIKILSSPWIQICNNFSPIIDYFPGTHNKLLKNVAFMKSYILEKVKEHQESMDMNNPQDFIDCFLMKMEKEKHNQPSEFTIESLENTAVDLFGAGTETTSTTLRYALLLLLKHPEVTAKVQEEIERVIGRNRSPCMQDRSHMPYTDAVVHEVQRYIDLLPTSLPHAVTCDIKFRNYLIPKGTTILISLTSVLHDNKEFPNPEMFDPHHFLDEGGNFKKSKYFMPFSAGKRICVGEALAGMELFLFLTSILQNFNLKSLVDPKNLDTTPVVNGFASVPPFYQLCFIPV
Turning to `COc1ccc(NC(=O)N2CCCC3(CCN(C(=O)c4cc(C(F)(F)F)cc(C(F)(F)F)c4)CC3)C2)cc1`, the “activity, negative = inhibition” value was 6.55% (inactive).

As for `COc1ccc(CCNc2nc(-c3cccnc3)cs2)cc1OC`, the AC50 is 2.51 µM (active). Regarding `COc1ccc([C@H](O)c2ccccn2)cc1`, the activity, negative = inhibition is -12.5% [at 11.4 µM] (inactive). On to `CC(C)(C)c1[nH]nc2c1C(c1ccc(OC(=O)c3ccco3)cc1)C(C#N)=C(N)O2` (stereo unspecified), for which the AC50 is 4.47 µM (active).

As to `Nc1ccn([C@H]2O[C@@H](COP(=O)(O)O)[C@@H](O)[C@H]2O)c(=O)n1`, the activity, negative = inhibition is -6.67% [at 11.4 µM] (inactive).

With `CO[C@@H]1COC(=O)CC=C[C@@H](C)[C@@H]2C=C[C@@H](O)[C@@H](COC(=O)C/C=C\[C@H]1C)O2`, the activity, negative = inhibition is -2.62% [at 11.4 µM] (inactive).

Take `Cc1noc(C)c1-c1ccc2ncnc(NCCN3CCOCC3)c2c1`: the activity, negative = inhibition was -1.53% [at 2.29 µM] (inactive).

With `O=S(=O)(N/N=C\c1cccn1-c1ccccc1)c1ccc2ccccc2c1`, the “activity, negative = inhibition” value was 4.26% (inactive). As to `CN(C)Cc1ccccc1-c1cncnc1NC1CC1`, the activity, negative = inhibition is 8.78% [at 2.29 µM] (inactive). Consider `CCNc1ncc2nc(-c3cn(C)c4ccccc34)c(=O)n(CCC#N)c2n1`, for which the “activity, negative = inhibition” value was -3.8% (inactive). Take `Cc1ccc(NC(=O)CCc2c(C)nc3ncnn3c2C)nc1`: the “activity, negative = inhibition” value was -5.57% (inactive). The AC50 is the concentration giving half of the maximal activity seen. Regarding `COC(=O)[C@@]1(Cc2ccccc2)[C@H]2c3cc(C(=O)N(C)C)n(Cc4c(CO)[nH]cc(C)c4=O)c3C[C@H]2CN1C(=O)c1ccccc1`, the concentration at half-maximal activity (AC50) was 0.631 µM (active). For the molecule `Cc1nc2cnc(Oc3ccccc3)nc2n(C)c1=O`, the “activity, negative = inhibition” value was -6.38% (inactive). On to `O=C(c1ccncc1)N1CCC2(CC1)CN(C(c1ccccc1)c1ccccc1)C2`, for which the AC50 was 10 µM (active).

In the case of `COC(=O)[C@H](C)[C@H]1C[C@]1(C)[C@H](NC(=O)OCc1ccccc1)c1ccccc1`, the half-maximal activity concentration (AC50) is 2 µM (active). Still for that read-out and setting: for `CC(C)OCCCN1CN(S(=O)(=O)c2cccc(Cl)c2)c2nc3ccccc3nc21` the value was 2.82 µM (active).

`O=C(CNC(=O)Cc1ccccc1)NCC(=O)OCc1ccccc1` (PhAc-Gly-Gly-OBn): the “activity, negative = inhibition” value was 21.8% (inactive).

For `CC(=O)Nc1ccc(NC(=O)CC2Nc3cccc4cccc(c34)NC2=O)cc1` (stereo unspecified), the AC50 was 5.01 µM (active). Take `COc1ccc(NC(=O)N2CC3(CCN(C(=O)c4csnn4)CC3)C2)cc1`: the AC50 result was “inactive”. On to `COc1ccc(CNc2ncnc3ccc(-c4ccccc4OC)cc23)c(OC)c1`, for which the AC50 was 0.398 µM (active). Take `Cc1ccc(S(=O)(=O)N2CCC(C(=O)O)(c3ccccc3)CC2)cc1`: the activity, negative = inhibition was -9.94% [at 11.4 µM] (inactive). Same read-out and setting: under `O=C(O)Cn1ccnc1[N+](=O)[O-]` stands 9.22% [at 11.4 µM] (inactive); under `CN(C)C(=O)c1ccc(-c2cncnc2NC2CCNCC2)cc1`, 15.8% [at 2.29 µM] (inactive). With `Cc1cnc(CNc2ncnc3ccc(-c4ccccc4Cl)cc23)cn1`, the activity, negative = inhibition was -25% [at 2.29 µM] (inactive). As for `COC(=O)C/C=C\[C@@H](C)[C@@H](/C=N\O[C@@H](C)CN1CCCc2nc(C)c(C)cc21)OC`, the activity, negative = inhibition was -19.3% [at 11.4 µM] (inactive). Still for that read-out and setting: for `COc1cccc(CSCC(=O)O)c1` the value was -12.1% [at 11.4 µM] (inactive).

Regarding `C/C(=N\n1nnnc1Nc1ccccc1)c1ccc(N)cc1`, the half-maximal activity concentration (AC50) is 11.2 µM (active). Turning to `CC(C)NC(=O)N1CC2(CCN(C(=O)c3ccco3)CC2)C1`, the “activity, negative = inhibition” value is 2.28% (inactive).

As to `CON(c1nc(N(C)C)nc(N(C)C)n1)S(=O)(=O)c1ccccc1Cl`, the half-maximal activity concentration (AC50) is 11.2 µM (active). `CCCCN(C)Cc1c(C)[nH]c2ccc(Cl)cc2c1=O`: the “activity, negative = inhibition” value is -23.2% (inactive).

In the case of `CSc1cccc(NC(=O)OC2CCCCCCCCCCC2)c1`, the activity, negative = inhibition was -17.7% [at 11.4 µM] (inactive).

On to `COc1ccc(OC(=O)c2ccncc2)cc1`, for which the half-maximal activity concentration (AC50) was 4.47 µM (active). On to `COc1ccccc1CC(=N)N1C[C@@H]2C(=O)CCC(c3ccccc3)(c3ccccc3)[C@@H]2C1`, for which the “activity, negative = inhibition” value is 1.86% (inactive). Take `CS(=O)(=O)Nc1cccc(-c2nccc(-n3ccnc3)n2)c1`: the “activity, negative = inhibition” value was -8.16% [at 2.29 µM] (inactive). As for `COc1ccc(N(C(=O)COc2ccccc2OC)S(=O)(=O)c2ccc(C)cc2)cc1`, the AC50 was 1 µM (active). Take `Cn1c(=O)c2[nH]c(SCc3ccccn3)nc2n(C)c1=S`: the AC50 was 3.16 µM (active). The same measure, in the same setting: under `Cc1ccc(C)c(-c2nn(-c3cc(N4CCN(CCO)CC4)ccc3[N+](=O)[O-])c(=O)c3ccccc23)c1` stands 12.6 µM (active). On to `O=C(NNC(=O)c1cc(-c2ccc(Cl)c(Cl)c2)nc2ccccc12)Nc1ccccc1`, for which the AC50 was 4.47 µM (active).

On to `COc1cccc(Nc2ncc3nc(CCc4ccccc4)c(=O)n(C4CC4)c3n2)c1`, for which the “activity, negative = inhibition” value was 24.2% (inactive).

Turning to `O=C(CNC(=O)OCc1ccccc1)NCC(=O)N1CCCC1C(=O)OCc1ccccc1` (stereo not drawn) (Cbz-Gly-Gly-[ξP]-OBn), the “activity, negative = inhibition” value was -3.89% (inactive). With `Cn1c(=O)c2c(nc(N3CCN(c4ccccn4)CC3)n2Cc2ccccc2Cl)n(C)c1=O`, the half-maximal activity concentration (AC50) is 3.55 µM (active). `CCCN1C(=O)C(Cc2nc3ccccc3c(=O)n2C)c2ccccc21` (stereo unspecified): the AC50 was 12.6 µM (active).

As to `Cc1[nH]c(N)nc(=S)c1CCCNc1ccccc1`, the activity, negative = inhibition was -9.42% [at 11.4 µM] (inactive). For the molecule `COc1cccc([C@H]2Oc3ccc(OC)cc3/C(=N\OC[C@@H](O)[C@@H]3O[C@@H]4OC(C)(C)O[C@@H]4[C@H]3O)[C@@H]2O)c1`, the activity, negative = inhibition was -20.5% [at 11.4 µM] (inactive). In the case of `CCOc1nc(N2CCCCC2)nc(-n2cc(-c3ccccc3)nn2)n1`, the AC50 is 2.24 µM (active). On to `CNc1nc(-c2cccc(NS(C)(=O)=O)c2)nc2ccccc12`, for which the activity, negative = inhibition was 27.5% [at 2.29 µM] (inactive). The same measure, in the same setting: under `CCCN1C[C@H](CSC)C[C@H]2c3cccc4[nH]cc(c34)C[C@@H]21` stands -5.72% [at 25.6 µM] (inactive); under `Cn1cc(-c2nc3cnc(Oc4ccccc4)nc3n(CCC#N)c2=O)c2ccccc21`, 6% (inactive). Turning to `O=C(Nc1cccc(F)c1)N1CCC2(CC1)CCN(C(=O)c1cnccn1)CC2`, the “activity, negative = inhibition” value was -5.81% (inactive).

Turning to `Nc1ccccc1C(=O)/C=C\c1ccc2c(c1)OCO2`, the activity, negative = inhibition was -29.2% [at 11.4 µM] (inactive). Still for that read-out and setting: under `Cc1ccc(S(=O)(=O)NC(=O)Nc2ncn[nH]2)cc1` stands 4.99% [at 11.4 µM] (inactive); under `Cc1ccc(C(=O)Nc2nc3ccccc3n3nnnc23)cc1`, -12.8% (inactive). In the case of `CC(NC(=O)OCc1ccccc1)C(=O)NCC1CCCO1` (stereo unspecified), the “activity, negative = inhibition” value is 4.27% (inactive).

For `CC(=O)NC(Cc1ccc(F)cc1)C(=O)O` (stereo unspecified), the “activity, negative = inhibition” value was 7.48% (inactive). As to `Cc1cc(NC(=O)CSc2nc3ccsc3c(=O)n2CCCCC(=O)O)no1`, the “activity, negative = inhibition” value was -13.1% (inactive). As to `COCC(=O)N1CCC[C@@]2(CCN(Cc3ccc(C#N)cc3)C2)C1`, the “activity, negative = inhibition” value was 16.8% (inactive).
